Assay results as given in PubChem BioAssay (Tox21).
“And” between values parts separate entries of the source, which are not always exact repeats. Identical values can stand only once. Records with an inconclusive call do not appear. The source holds several records for some structures; these can differ, active in one and inactive in another. The source made the active and inactive calls. Unless noted, calls follow the shape of the dose curve; as a rule, active = well fitted curve in the direction sought with a large enough effect in the repeat runs; inconclusive = weak or mixed curves; inactive = no such curve, though single readings can be large; an effect the other way counts as inactive or inconclusive.

Assays:
[1] = A CellTox Green Cytotoxicity Assay to monitor cytotoxicity in HEK293 cells - 32 hour (AID 1224881); also: nearly all actives have a fitted effect of over 40% in size; also: potency is read from the fitted curve at half-maximal effect
In short: (§1)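 Tox21 screen in HEK293: membrane-impermeant cyanine dye fluoresces on binding dead-cell DNA; compound pinned 5 h post-seeding, plates held at 37 C, signal read repeatedly through 40 h.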

[2] = A CellTox Green Cytotoxicity Assay to monitor cytotoxicity in HepG2 cells - 0 hour (AID 1224882); also: nearly all actives have a fitted effect of over 35% in size
In short: (§2)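 Measurements at 0, 8, 16, 24, 32 and 40 h of treatment captured CellTox Green fluorescence in HepG2 cells that had been co-plated with reagent and preincubated 5 h at 37 C/5% CO2.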

[3] = A CellTox Green Cytotoxicity Assay to monitor cytotoxicity in HepG2 cells - 32 hour (AID 1224883); also: nearly all actives have a fitted effect of over 50% in size; also: potency is read from the fitted curve at half-maximal effect
In short: as §2

[4] = A CellTox Green Cytotoxicity Assay to monitor cytotoxicity in HEK293 cells - 8 hour (AID 1224884); also: nearly all actives have a fitted effect of over 35% in size; also: potency is read from the fitted curve at half-maximal effect
In short: as §1

[5] = qHTS RealTime-Glo MT Cell Viability Assay in HepG2 cells - 16 hour (AID 1224885); also: nearly all actives have a fitted effect of over 50% in size; also: potency is read from the fitted curve at half-maximal effect
In short: (§3)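 Cells + NanoLuc/prosubstrate dispensed (600 cells/well) → 5 h at 37 C/5% CO2 → compounds in DMSO transferred → 40 h incubation at 37 C, luminescence read at 0, 8, 16, 24, 32, 40 h.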

[6] = qHTS RealTime-Glo MT Cell Viability Assay in HEK293 cells - 24 hour (AID 1224886); also: nearly all actives have a fitted effect of over 50% in size; also: potency is read from the fitted curve at half-maximal effect
In short: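 Tox21 10K qHTS, HEK293, 600 cells/well, RealTime-Glo reagent co-dispensed with cells; 5 h preincubation, compound by pintool, 37 C, luminescence at 0–40 h.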

[7] = qHTS RealTime-Glo MT Cell Viability Assay in HEK293 cells - 8 hour (AID 1224887); also: nearly all actives have a fitted effect of over 50% in size; also: potency is read from the fitted curve at half-maximal effect
In short: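 HEK293 + NanoLuc + prosubstrate, 600 cells/well; 5 h, 37 C/5% CO2; compound 23 nL in DMSO by pintool; 37 C; luminescence read at 0, 8, 16, 24, 32 and 40 h time points.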

[8] = A CellTox Green Cytotoxicity Assay to monitor cytotoxicity in HEK293 cells - 16 hour (AID 1224888); also: nearly all actives have a fitted effect of over 35% in size; also: potency is read from the fitted curve at half-maximal effect
In short: as §1

[9] = qHTS RealTime-Glo MT Cell Viability Assay in HepG2 cells - 0 hour (AID 1224889); also: nearly all actives have a fitted effect of over 50% in size
In short: as §3

[10] = A CellTox Green Cytotoxicity Assay to monitor cytotoxicity in HepG2 cells - 8 hour (AID 1224890); also: nearly all actives have a fitted effect of over 45% in size; also: potency is read from the fitted curve at half-maximal effect
In short: as §2

[11] = qHTS assay to identify small molecule antagonists of the estrogen receptor alpha (ER-alpha) signaling pathway using the BG1 cell line in the presence of 0.1 nM 17-beta-estradiol - cell viability counter screen (AID 1259241); also: nearly all actives have a fitted effect of over 40% in size; also: potency is read from the fitted curve at half-maximal effect
In short: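 VM7Luc4E2 cells (endogenous full-length ER-alpha, 4xERE-luciferase), cultured 5 days in charcoal-stripped serum, exposed to compounds with 0.1 nM 17beta-estradiol (final) for 22 hr at 37C. Viability read in same wells as live-cell protease fluorescence after 30 min.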

[12] = qHTS assay to identify small molecule antagonists of the androgen receptor (AR) signaling pathway using the MDA cell line in the presence of 0.5 nM R1881 - cell viability counter screen (AID 1259242); also: nearly all actives have a fitted effect of over 45% in size; also: potency is read from the fitted curve at half-maximal effect
In short: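 Concentration-response screen of compounds for toxicity in MDA-kb2 reporter cells: 16 hr at 37C with 0.5 nM R1881, endpoint live-cell protease fluorescence measured in the reporter wells.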

[13] = biological target: Estrogen receptor (Homo sapiens) (UniProt P03372); assay: qHTS assay to identify small molecule antagonists of the estrogen receptor alpha (ER-alpha) signaling pathway using the BG1 cell line in the presence of 0.1 nM 17-beta-estradiol (AID 1259244); also: nearly all actives have a fitted effect of over 50% in size; also: potency is read from the fitted curve at half-maximal effect
Sequence of Estrogen receptor (Homo sapiens) (P03372 whole entry, looked up): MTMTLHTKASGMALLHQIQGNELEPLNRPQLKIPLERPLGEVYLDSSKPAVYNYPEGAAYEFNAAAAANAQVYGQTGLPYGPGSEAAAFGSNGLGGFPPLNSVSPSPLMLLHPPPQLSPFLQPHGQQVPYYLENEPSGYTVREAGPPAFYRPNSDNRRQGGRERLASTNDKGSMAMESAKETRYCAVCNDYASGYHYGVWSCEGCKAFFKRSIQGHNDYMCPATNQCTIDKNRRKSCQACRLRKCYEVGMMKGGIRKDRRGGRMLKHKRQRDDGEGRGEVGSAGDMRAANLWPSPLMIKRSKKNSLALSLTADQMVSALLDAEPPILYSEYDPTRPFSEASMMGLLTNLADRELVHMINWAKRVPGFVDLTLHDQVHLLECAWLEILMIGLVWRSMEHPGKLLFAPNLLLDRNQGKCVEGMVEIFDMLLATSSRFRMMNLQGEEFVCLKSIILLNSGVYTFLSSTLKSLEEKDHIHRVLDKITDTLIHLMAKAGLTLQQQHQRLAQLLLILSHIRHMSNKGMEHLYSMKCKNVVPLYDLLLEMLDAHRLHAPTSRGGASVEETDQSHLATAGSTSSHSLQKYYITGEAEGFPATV
In short: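 Compounds were tested against 0.1 nM (final) 17beta-estradiol in VM7Luc4E2 cells, which express full-length ER-alpha and an ERE-luciferase reporter; luminescence was recorded following 22 h exposure.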

[14] = qHTS assay to identify small molecule HDAC inhibitors (AID 1259364); also: potency is read from the fitted curve at half-maximal effect;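 also: wild-type HCT-116 cells with endogenous class I/II HDAC activity; nearly all actives have a fitted effect of over 45% in size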
In short: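 Screening used wild-type human colon HCT-116 cells incubated overnight, dosed with compounds for 2 hours, and assayed with a homogeneous luminogenic HDAC I/II reagent for 30 minutes at room temperature.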

[15] = qHTS assay to identify small molecule HDAC inhibitors - cell viability counter screen (AID 1259365); also: nearly all actives have a fitted effect of over 50% in size; also: potency is read from the fitted curve at half-maximal effect
In short: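 Wild-type HCT-116 cells, 1,500/well, cultured overnight, then compound-treated 2 h at 37 C. Viability measured as ATP luminescence with CellTiter-Glo after 30 min at room temperature.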

[16] = qHTS assay to identify small molecule agonists of the sonic hedgehog signaling (Shh) pathway - cell viability counter screen (AID 1259366); also: nearly all actives have a fitted effect of over 50% in size; also: potency is read from the fitted curve at half-maximal effect
In short: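 NIH/3T3-derived Gli1-Luc reporter cells, 2,000 per well, received compound after 4 h and were treated about 23 h at 37C. Viability measured in the same wells by CellTiter-Fluor fluorescence after 1 h.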

[17] = qHTS assay to identify small molecule antagonists of the sonic hedgehog signaling (Shh) pathway - cell viability counter screen (AID 1259367); also: nearly all actives have a fitted effect of over 55% in size; also: potency is read from the fitted curve at half-maximal effect
In short: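 Cytotoxicity was assessed in parallel with Shh reporter activity by measuring live-cell protease fluorescence (CellTiter-Fluor) in NIH/3T3 cells stably carrying Gli1-Luc, treated with compound under conditioned medium stimulation for 23 hr plus 1 hr reagent incubation.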

[18] = qHTS assay to identify small molecule agonists of the sonic hedgehog signaling (Shh) pathway (AID 1259368; calls by dose curve;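 also: NIH/3T3-derived 3T3Gli1-Luc cells carrying a stable Gli1-driven firefly luciferase reporter; series mostly up to about 92 µM; nearly all actives have a fitted effect of over 15% in size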)
In short: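 Hedgehog pathway agonism scored by increased firefly luciferase luminescence in 3T3Gli1-Luc cells treated 24 hr at 37 C; detection used a 30 min room-temperature reagent incubation.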

[19] = biological target: Androgen receptor (Homo sapiens) (UniProt P10275); assay: qHTS assay to identify small molecule antagonists of the androgen receptor (AR) signaling pathway using the MDA cell line in the presence of 0.5 nM R1881 (AID 1259243); also: nearly all actives have a fitted effect of over 50% in size; also: potency is read from the fitted curve at half-maximal effect
Sequence of Androgen receptor (Homo sapiens) (P10275 whole entry, looked up): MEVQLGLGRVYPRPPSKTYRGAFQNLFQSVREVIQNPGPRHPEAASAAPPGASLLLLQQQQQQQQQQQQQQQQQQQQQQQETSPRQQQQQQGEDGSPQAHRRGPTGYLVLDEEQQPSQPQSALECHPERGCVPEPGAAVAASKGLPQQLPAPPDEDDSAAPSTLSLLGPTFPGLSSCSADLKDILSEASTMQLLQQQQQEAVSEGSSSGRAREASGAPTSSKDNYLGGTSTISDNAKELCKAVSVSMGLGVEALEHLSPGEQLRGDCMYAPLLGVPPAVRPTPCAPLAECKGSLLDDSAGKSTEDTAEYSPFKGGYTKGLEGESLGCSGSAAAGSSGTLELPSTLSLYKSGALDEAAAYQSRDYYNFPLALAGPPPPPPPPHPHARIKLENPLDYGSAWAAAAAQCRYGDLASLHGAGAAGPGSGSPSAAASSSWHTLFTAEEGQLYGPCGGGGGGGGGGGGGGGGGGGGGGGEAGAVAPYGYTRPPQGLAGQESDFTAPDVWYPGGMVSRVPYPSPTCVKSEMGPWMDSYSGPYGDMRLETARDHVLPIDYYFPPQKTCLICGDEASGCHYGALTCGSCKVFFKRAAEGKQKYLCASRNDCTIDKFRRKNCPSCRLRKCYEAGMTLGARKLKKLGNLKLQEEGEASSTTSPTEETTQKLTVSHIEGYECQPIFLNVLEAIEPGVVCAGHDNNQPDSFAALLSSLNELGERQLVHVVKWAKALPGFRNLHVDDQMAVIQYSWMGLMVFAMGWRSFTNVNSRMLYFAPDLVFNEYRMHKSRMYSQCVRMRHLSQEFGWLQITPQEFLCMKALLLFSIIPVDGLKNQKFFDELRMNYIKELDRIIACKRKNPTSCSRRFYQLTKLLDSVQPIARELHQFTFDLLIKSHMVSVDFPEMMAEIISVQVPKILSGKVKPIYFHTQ
In short: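 With R1881 held at 0.5 nM (final), compound effects on MMTV-luciferase expression in MDA-kb2 cells were scored by luminescence after a 16 hr, 37C incubation.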

[20] = qHTS assay to identify small molecule phospholipidosis (PLD) inducers (AID 1259344; active = well fitted curve in the direction sought with a large enough effect; an effect the other way counts as inactive or inconclusive)
In short: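 Cells (HepG2, 900 per well) attach for 4 h, receive LipidTOX Red and compound together, incubate 24 h at 37 C, are fixed 30 min with paraformaldehyde/Hoechst, then imaged at one site per well.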

Measured: Potency

CSC(C)(C)/C=N/O
not listed: [19] | [20]
inactive: all other assays above

O=[N+]([O-])c1ccc(CCl)cc1
not listed: [19] | [20]
inactive: all other assays above

c1cc[n+]2c(c1)-c1cccc[n+]1CC2
active: [11] 26.6 µM | [13] 26.6 µM
not listed: [16] | [19] | [20]
inactive: all other assays above

N#Cc1c2ccccc2cc2ccccc12
active: [19] 10.8 µM
not listed: [16] | [17] | [20]
inactive: all other assays above

CC(C)C(Br)C(=O)NC(N)=O (configuration not stated)
not listed: [18] | [19]
inactive: all other assays above

C#CCO
not listed: [16] | [19] | [20]
inactive: all other assays above

CCOP(=O)(Sc1ccccc1)Sc1ccccc1
not listed: [16] | [19] | [20]
inactive: all other assays above

O=C1C2(Cl)C3(Cl)C4(Cl)C(Cl)(Cl)C5(Cl)C3(Cl)C1(Cl)C5(Cl)C24Cl (configuration not stated)
active: [1] 38.3 µM and 52.6 µM | [3] 24.1 µM and 41.8 µM | [4] 34.1 µM and 52.6 µM | [5] 48.2 µM and 46.9 µM | [6] 17.1 µM and 41.8 µM | [7] 34.1 µM and 46.9 µM | [8] 42.9 µM and 52.6 µM | [10] 21.5 µM and 41.8 µM | [12] 60.1 µM | [16] 26.9 µM | [17] 37.9 µM and 58.5 µM
inactive: [2] | [9] | [11] | [14] | [15] | [18]
inactive and 65.7 µM (active): [19]

CCNS(=O)(=O)C(F)(F)C(F)(F)C(F)(F)C(F)(F)C(F)(F)C(F)(F)C(F)(F)C(F)(F)F
active: [17] 65.7 µM
not listed: [13] | [16] | [20]
inactive: all other assays above

O=c1[nH]c2cc(Cl)ccc2n1C1CCNCC1
not listed: [16] | [20]
inactive: all other assays above

ClSC(Cl)(Cl)Cl
not listed: [18] | [19] | [20]
inactive: all other assays above

CC(C)NCC(O)c1ccccc1Cl (configuration not stated)
inactive: all assays above

O=P(Cl)(Cl)Cl
not listed: [19] | [20]
inactive: all other assays above

O=[N+]([O-])c1cc(C(F)(F)F)c(Cl)c([N+](=O)[O-])c1Nc1ncc(C(F)(F)F)cc1Cl
active: [1] 24.5 µM | [3] 4.9 µM | [4] 49 µM | [5] 24.5 µM | [6] 1.74 µM | [7] 5.49 µM | [8] 49 µM | [11] 21.7 µM | [12] 4.86 µM | [13] 24.3 µM | [15] 54.5 µM | [16] 4.33 µM | [17] 6.11 µM
inactive: [2] | [9] | [10] | [14] | [18]

Clc1ccc(C(c2ccc(Cl)cc2)C(Cl)Cl)cc1
active: [1] 49 µM | [6] 44.4 µM and 43.6 µM | [7] 44.4 µM and 38.9 µM
not listed: [18] | [19] | [20]
inactive: all other assays above

Cc1c([N+](=O)[O-])c(C)c([N+](=O)[O-])c(C(C)(C)C)c1[N+](=O)[O-]
not listed: [11] | [18] | [19] | [20]
inactive: all other assays above

CN1CCc2cc3c(cc2C1O)OCO3 (configuration not stated)
not listed: [11] | [13] | [16] | [17] | [19] | [20]
inactive: all other assays above

CN(C)CCc1c[nH]c2ccccc12
not listed: [11] | [13] | [16] | [17] | [19]
inactive: all other assays above

CCNc1nc(NC(C)C(C)C)nc(SC)n1 (configuration not stated)
not listed: [11] | [19] | [20]
inactive: all other assays above

CCOP(=O)(OCC)Oc1nc(Cl)c(Cl)cc1Cl
not listed: [9] | [13] | [14] | [20]
inactive: all other assays above

S=C=Nc1ccccc1
not listed: [9] | [20]
inactive: all other assays above

[O]=[Cr][O][Cr]=[O]
not listed: [9] | [19] | [20]
inactive: all other assays above

[Cl-].[Cl-].[Sn+2]
not listed: [13] | [16] | [19] | [20]
inactive: all other assays above

N#Cc1sc2c(=O)c3ccccc3c(=O)c=2sc1C#N
inactive: [2] | [4] | [18]
active: [1] 13.8 µM | [3] 13.8 µM | [5] 9.77 µM | [6] 15.5 µM | [7] 6.92 µM | [8] 43.6 µM | [10] 54.9 µM | [11] 5.45 µM | [12] 13.7 µM | [19] 4.86 µM | [13] 2.43 µM | [14] 27.3 µM | [15] 30.6 µM | [16] 8.63 µM | [17] 9.69 µM

CCC(C)Br (configuration not stated)
not listed: [13] | [19] | [20]
inactive: all other assays above

CC(=O)[O-].CC(=O)[O-].[Co+2]
not listed: [13] | [16] | [17] | [18] | [19] | [20]
inactive: all other assays above

Fc1ccc(C(OCCN2CCN(CCCc3ccccc3)CC2)c2ccc(F)cc2)cc1
inactive: [2] | [9] | [20] | [14] | [15] | [18]
active: [1] 23.9 µM | [3] 23.9 µM | [4] 21.3 µM | [5] 23.9 µM | [6] 9.52 µM | [7] 16.9 µM | [8] 21.3 µM | [10] 23.9 µM | [12] 23.7 µM | [19] 8.41 µM | [13] 23.7 µM | [16] 18.8 µM | [17] 21.1 µM

CC(=O)O.CC(=O)O.CC(=O)O.CC(=O)O.CC(=O)O.CC(=O)O.CC(=O)O.O.O.[Cr].[Cr].[Cr]
not listed: [13] | [16] | [18] | [19] | [20]
inactive: all other assays above
